Results reported in PubChem BioAssay (EPA / NIEHS).
“And” between values parts separate entries of the source, which are not always exact repeats. Identical values can stand only once. Inconclusive results are not listed. Where a structure was tested more than once in an assay, its records may differ in their call. The source made the active and inactive calls. How the source made its calls, unless noted: active means hit-call score of the fitted dose curve at least 0.9, where 1 is the maximum; inconclusive means response in the unintended direction; inactive means score below 0.9.

Columns and labels:
[1] = target: Retinoic acid receptor RXR-alpha (Homo sapiens) (UniProt P19793); experiment: OT_NURR1_NURR1RXRa_1440: Odyssey Thera (OT) 24-hour HEK293T Protein Complementation Assay for Nurr1/retinoid X receptor (RXR) (AID 2283386)
In short: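 Interaction of Nurr1 with RXRα brings fused reporter fragments together in human HEK293T cells, restoring a functional reporter. Fluorescence intensity is measured 24 h after chemical treatment, and values are analysed in the positive direction against DMSO.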

[2] = target: Peroxisome proliferator-activated receptor gamma (Homo sapiens) (UniProt P37231); experiment: OT_PPARg_PPARgSRC1_0480: Odyssey Thera (OT) 8-hour Protein-Complementation Assay for Peroxisome Proliferator-activated Receptor Gamma / SRC-1 Co-activator (AID 2283387)
In short: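 HEK293T transiently transfected with PPARg and SRC-1 fused to Venus YFP fragments, compounds 8 h at 37C. Fixed, Draq5-stained cells imaged; nuclear/cytoplasmic 488 nm fluorescence ratio over at least 350 cells per image; gain fitted versus DMSO.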

[3] = target: Peroxisome proliferator-activated receptor gamma (Homo sapiens) (UniProt P37231); experiment: OT_PPARg_PPARgSRC1_1440: Odyssey Thera (OT) 24-hour Protein-Complementation Assay for Peroxisome Proliferator-activated Receptor Gamma/ SRC-1 Co-activator (AID 2283388)
In short: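 HEK293T cells transiently transfected with PPARg and SRC-1 fused via (Gly4Ser)2 linker to split Venus YFP fragments (IFP1/IFP2) were dosed 24 h; fixed, Draq5-stained, imaged at 488/635 nm; nuclear/cytoplasmic fluorescence ratio scored versus DMSO baseline, gain-of-signal.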

[4] = CEETOX_H295R_11DCORT: CeeTox H295R High-throughput Steroidogenesis Assay for 11-Deoxycortisol (11DCORT) (AID 2283432; active means hit-call score of the fitted dose curve at least 0.9, where 1 is the maximum; inactive means score below 0.9;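 on AC50: human adrenal H295R cells prestimulated with 10 µM forskolin for 48 h; 11-deoxycortisol secreted into the medium measured by LC-MS/MS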); conditions: actives raise or lower the signal
In short: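 H295R cells prestimulated 48 h with 10 uM forskolin, then exposed 48 h to chemical in 0.1% DMSO. 11-Deoxycortisol in medium quantified by HPLC-MS/MS after MTBE extraction; bidirectional fit versus DMSO. MTT viability read in same wells.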

[5] = CEETOX_H295R_OHPREG: CeeTox H295R High-throughput Steroidogenesis Assay for OH-Pregnenolone (OHPREG) (AID 2283434; active means hit-call score of the fitted dose curve at least 0.9, where 1 is the maximum; inactive means score below 0.9); conditions: actives raise or lower the signal
In short: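 Hormone levels in spent medium were measured by tandem mass spectrometry following liquid-liquid extraction. Cells (H295R) had been forskolin-stimulated (10 uM, 48 h) before a 48 h chemical exposure at 0.1% DMSO, with activity fitted in both directions against DMSO.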

[6] = CEETOX_H295R_OHPROG: CeeTox H295R High-throughput Steroidogenesis Assay for OH-Progesterone (OHPROG) (AID 2283435; active means hit-call score of the fitted dose curve at least 0.9, where 1 is the maximum; inactive means score below 0.9;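 on AC50: human adrenal H295R cells primed 48 h with 10 µM forskolin; 17alpha-hydroxyprogesterone secreted into medium measured by HPLC-MS/MS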); conditions: actives raise or lower the signal
In short: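 H295R, 10 uM forskolin prestim 48 h; cmpd in 0.1% DMSO 48 h; medium MTBE-extracted, HPLC-MS/MS for OH-progesterone; 7-pt std curve; bidirectional fit vs DMSO; MTT viability, chemicals diluted until viability >/=70%.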

[7] = CEETOX_H295R_CORTISOL: CeeTox H295R High-throughput Steroidogenesis Assay for Cortisol (AID 2283438; active means hit-call score of the fitted dose curve at least 0.9, where 1 is the maximum; inactive means score below 0.9;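 further: cortisol secreted into medium quantified by LC-MS/MS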); conditions: actives raise or lower the signal
In short: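 Forskolin 10 uM 48 h prestim → test cmpd in DMSO (0.1% final) 48 h → medium MTBE-extracted → LC-MS/MS cortisol vs 7-pt std curve. Gain/loss of signal fitted vs DMSO. MTT viability in same wells.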

[8] = CEETOX_H295R_ANDR: CeeTox H295R High-throughput Steroidogenesis Assay for Androstenedione (ANDR) (AID 2283436; active means hit-call score of the fitted dose curve at least 0.9, where 1 is the maximum; inactive means score below 0.9;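 further: human H295R adrenal cells exposed for 48 h with androstenedione measured in medium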); conditions: actives raise or lower the signal
Description: CEETOX_H295R is a cell-based, multiplexed-readout assay that uses H295R, a human adrenal gland cell line, with measurements taken at 48 hours after chemical dosing in a 96-well plate.CEETOX_H295R_ANDR is one of 23 assay component(s) measured or calculated from the CEETOX_H295R assay. It is designed to make measurements of hormone induction, a form of inducible reporter, as detected with absorbance signals by HPLC-MS-MS technology.Data from the assay component CEETOX_H295R_ANDR was analyzed into 1 assay endpoint. This assay endpoint, CEETOX_H295R_ANDR, was analyzed with bidirectional fitting relative to DMSO as the negative control and baseline of activity. […] To generalize the intended target to other relatable targets, this assay endpoint is annotated to the steroid hormone intended target family, where the subfamily is androgens.
Cell culture and media preparation procedures were conducted in accordance with OECD Test No. 456 guidelines, with minor modifications. H295R cells (ATCC CRL-2128) were expanded for 5 passages and frozen in batches in liquid nitrogen. Prior to the steroidogenesis assay, H295R cells were thawed and passed at least 4 times. The maximum passage was 10. Cells were maintained in a 1:1 mixture of DMEM/F12 supplemented with 5ml/L ITS+ Premix (BD Bioscience) and 12.5 ml/L Nu-Serum (BD Bioscience). After seeding cells into 96-well plates at 50-60% confluency, cells were allowed to adhere overnight. […] Test chemicals were incubated for 48 hours, then the medium was removed and split into 2 vials containing approximately 75uL each, and stored at -80 C prior to hormone analysis. For steroid quantification, media samples were shipped to OpAns, LLC (Durham, NC) on dry ice, and samples were thawed to room temperature prior to liquid-liquid extraction. Steroid hormones were extracted from media samples using methyl tertbutyl ether (MTBE). An extra derivatization with dansyl chloride was included for estrogen (estrone and estradiol) detection only. Steroid hormones were separated by HPLC, eluted using a reverse phase C18 gradient with electrospray positive ionization, followed by quantification by tandem mass spectrometry (MS/MS). Data were acquired on a MassHunter Workstation Acquisition version B03.01 (Agilent Technologies, Inc.) and processed using MassHunter Quantitative Analysis for QQQ. Accuracy was determined for each hormone analyte from 3 standards to determine upper and lower limits of quantification (ULOQ and LLOQ, respectively) using a 7-point standard curve. Precision and accuracy of the extraction and quantification methods were calculated as the percent relative standard deviation (%RSD) of the spiked standards and percent spiked standard recovered, respectively. […] Test medium was removed following chemical exposure, and cell viability was evaluated in the same wells by MTT. MTT procedures were as follows: after removal of test medium, 500 uL of 0.5 mg/ml of 3-[4,5-dimethylthiazol-2-y]2,5-diphenyltetrazoliumbromide solution was added to the cells. Following a 4-hour incubation at 37 C and 5% CO2 to allow formazan-crystal formation, the MTT solution was removed and blue formazan salt crystals were solubilized using 500uL anhydrous isopropanol with shaking for 20 minutes. Absorbance was read at 570 and 650nm using a Packard Fusion microplate reader. Background correction of absorbance units was used to determine percent change relative to controls. […] When a test chemical reduced cell viability to 20% - 70%, the test chemical was diluted 10-fold and re-evaluated, but if cell viability was <20%, then the test chemical was diluted 100-fold and re-evaluated. Test chemical dilutions were made until cell viability was >/=70%. MTT assays were also conducted for duplicates of all concentrations of chemicals tested in concentration-response studies.

[9] = CEETOX_H295R_CORTIC: CeeTox H295R High-throughput Steroidogenesis Assay for Corticosterone (CORTIC) (AID 2283437; active means hit-call score of the fitted dose curve at least 0.9, where 1 is the maximum; inactive means score below 0.9;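 further: corticosterone secreted into medium quantified by mass spectrometry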;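 on AC50: human H295R adrenal cells prestimulated with forskolin before chemical exposure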); conditions: actives raise or lower the signal
In short: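 Corticosterone secreted into medium is measured by reverse-phase HPLC with tandem MS following liquid-liquid extraction. Cells are forskolin-stimulated (10 uM, 48 h) before 48 h test exposure; activity fitted in both directions against DMSO.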

[10] = CEETOX_H295R_DOC: CeeTox H295R High-throughput Steroidogenesis Assay for DOC (AID 2283439; active means hit-call score of the fitted dose curve at least 0.9, where 1 is the maximum; inactive means score below 0.9); conditions: actives raise or lower the signal
In short: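 Readout: 11-deoxycorticosterone in culture medium by reverse-phase C18 HPLC with ESI+ tandem MS after MTBE extraction. Cells: H295R, forskolin-primed (10 uM, 48 h), chemical-treated 48 h; DMSO 0.1% final. Activity fitted bidirectionally versus DMSO.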

Measured: AC50

Sequence of Peroxisome proliferator-activated receptor gamma (Homo sapiens) (P37231 whole entry, looked up, the tested form may be a part): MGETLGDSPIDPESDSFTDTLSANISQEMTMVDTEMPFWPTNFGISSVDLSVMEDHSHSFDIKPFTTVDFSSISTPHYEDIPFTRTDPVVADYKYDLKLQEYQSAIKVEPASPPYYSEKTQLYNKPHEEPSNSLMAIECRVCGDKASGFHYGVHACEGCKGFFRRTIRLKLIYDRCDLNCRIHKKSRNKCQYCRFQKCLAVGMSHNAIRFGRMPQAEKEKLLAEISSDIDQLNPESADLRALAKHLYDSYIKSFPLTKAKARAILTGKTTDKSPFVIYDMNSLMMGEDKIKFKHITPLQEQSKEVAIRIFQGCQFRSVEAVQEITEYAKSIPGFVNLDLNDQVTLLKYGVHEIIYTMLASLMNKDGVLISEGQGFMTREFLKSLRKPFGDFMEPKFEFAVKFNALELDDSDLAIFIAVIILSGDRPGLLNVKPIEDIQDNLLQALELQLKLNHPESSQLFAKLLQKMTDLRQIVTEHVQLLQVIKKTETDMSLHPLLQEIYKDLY
Sequence of Retinoic acid receptor RXR-alpha (Homo sapiens) (P19793 whole entry, looked up, the tested form may be a part): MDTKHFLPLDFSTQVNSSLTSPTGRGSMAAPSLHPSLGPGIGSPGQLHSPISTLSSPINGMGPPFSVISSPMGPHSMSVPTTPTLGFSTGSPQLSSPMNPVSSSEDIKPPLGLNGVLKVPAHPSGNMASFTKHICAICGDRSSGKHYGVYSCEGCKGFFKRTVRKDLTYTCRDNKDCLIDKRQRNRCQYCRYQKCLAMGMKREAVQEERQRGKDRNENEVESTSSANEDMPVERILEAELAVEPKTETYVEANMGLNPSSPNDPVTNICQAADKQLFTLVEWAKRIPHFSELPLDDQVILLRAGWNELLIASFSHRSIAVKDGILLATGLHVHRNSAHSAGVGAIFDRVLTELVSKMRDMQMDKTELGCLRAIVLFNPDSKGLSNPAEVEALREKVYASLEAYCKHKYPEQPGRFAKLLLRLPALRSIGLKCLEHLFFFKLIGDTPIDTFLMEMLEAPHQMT

ClCCOCCCl
inactive: [1] | [2] | [3]

c1ccc(NNc2ccccc2)cc1
active: [1] 82.8 µM | [6] 48.6 µM
inactive: [1] | [4] | [5] | [7]

CCC[CH2][Sn]([Cl])([CH2]CCC)[CH2]CCC
inactive: [1]

ClC1=C(Cl)C2(Cl)C3C(Cl)C=CC3C1(Cl)C2(Cl)Cl (stereo unspecified)
inactive: [1] | [2] | [3]

Clc1ccc(C(c2ccc(Cl)cc2)C(Cl)(Cl)Cl)cc1
inactive: [1] | [2] | [3]

O=C(O)C1C2CCC(O2)C1C(=O)O (stereo unspecified)
active: [1] 32 µM
inactive: [1]

Clc1ccc(Cl)c(Cl)c1
inactive: [1] | [2] | [3]

CC(C)(C)OOC(C)(C)CCC(C)(C)OOC(C)(C)C
inactive: [1]

c1ccc(C2CO2)cc1 (stereo unspecified)
inactive: [1] | [2] | [3]

C[C@]12C=CC3=C4CCC(=O)C=C4CC[C@H]3[C@@H]1CC[C@@H]2O
inactive: [1] | [2] | [3]
active: [1] 12 µM and 12.5 µM and 12.6 µM | [5] 13.2 µM | [8] 90.1 µM

Nc1ccc(Cl)cc1N
active: [1] 31.3 µM | [2] 45.3 µM | [5] 1.41 µM
inactive: [1] | [2] | [3] | [4] | [6] | [8] | [9] | [7] | [10]

COC(=O)Nc1nc2ccccc2[nH]1
inactive: [1] | [2] | [3]

CCCCOC(=O)c1ccccc1C(=O)OCc1ccccc1
inactive: [1] | [2] | [3]

Cc1ccc([N+](=O)[O-])cc1
inactive: [1] | [2] | [3]

CCN(CC)CCO
inactive: [1] | [2] | [3]

c1ccc2c(c1)oc1ccccc12
inactive: [1]

CN(C)c1ccccc1
inactive: [1]

CCN(CC)N=O
inactive: [1] | [2] | [3]

CC(C)COC(=O)c1ccccc1C(=O)OCC(C)C
inactive: [1] | [2] | [3]

CN(C)c1ccc(C(=O)c2ccc(N(C)C)cc2)cc1
inactive: [1] | [2] | [3]

O=[N+]([O-])C(Br)(CO)CO
inactive: [1] | [2] | [3]

O=Cc1ccco1
inactive: [1]

Nc1ccc([N+](=O)[O-])cc1
active: [1] 26.9 µM
inactive: [1] | [2] | [3]

CCCCCCCCCCCCCN1CC(C)OC(C)C1 (stereo unspecified)
inactive: [1] | [2] | [3] | [9] | [7]
active: [1] 81.7 µM | [4] 9.71 µM | [5] 12.5 µM | [6] 17.6 µM | [10] 6.39 µM

Cc1ccc(N)cc1
inactive: [1] | [2] | [3]
active: [1] 50 µM

CCC12COCN1COC2
inactive: [1] | [2] | [3]

Oc1ccc2ccc3cccc4ccc1c2c34
active: [1] 9.46 µM | [4] 18.8 µM | [5] 25 µM | [9] 25.5 µM | [7] 35.7 µM | [10] 12.9 µM
inactive: [1] | [6]

Cc1cc(N=Nc2ccccc2C)ccc1N
active: [6] 1.79 µM | [9] 2.24 µM
inactive: [1] | [2] | [3] | [4] | [5] | [8] | [7] | [10]

CCCCC(CC)COC(=O)c1ccc(C(=O)OCC(CC)CCCC)c(C(=O)OCC(CC)CCCC)c1 (stereo unspecified)
inactive: [1] | [2] | [3]

Clc1ccc(C(c2ccc(Cl)cc2)C(Cl)Cl)cc1
inactive: [2] | [3]
active: [1] 80.9 µM

Brc1ccc(Oc2ccccc2)cc1
inactive: [1] | [2] | [3]

Cc1ccc(N=C=O)cc1N=C=O
inactive: [1] | [2] | [3] | [4] | [5] | [6] | [9] | [7] | [10]

CC(C)(OOC(C)(C)c1ccccc1)c1ccccc1
inactive: [2] | [3]
active: [1] 78.3 µM and 78.5 µM

C=CCc1ccc2c(c1)OCO2
inactive: [1] | [2] | [3]

CC(O)CCO (stereo unspecified)
inactive: [1] | [2] | [3]

CN(C)[C@@H]1C(=O)C(C(N)=O)=C(O)[C@@]2(O)C(=O)C3=C(O)c4c(O)cccc4[C@@](C)(O)[C@H]3C[C@@H]12
inactive: [1] | [2] | [3]

CC(C)(C)C(O)(CCc1ccc(Cl)cc1)Cn1cncn1 (stereo unspecified)
inactive: [1] | [2] | [3] | [9]
active: [4] 1.85 µM | [5] 0.503 µM | [6] 0.552 µM | [7] 5.75 µM | [10] 0.26 µM

[Cl-].[Cl-].[Hg+2]
inactive: [2] | [3]
active: [1] 11.4 µM

Oc1ccccc1Cl
inactive: [1] | [2] | [3]

CN(C)C(=O)Nc1ccc(Cl)cc1
inactive: [1] | [2] | [3]

CCNS(=O)(=O)C(F)(F)C(F)(F)C(F)(F)C(F)(F)C(F)(F)C(F)(F)C(F)(F)C(F)(F)F
inactive: [1] | [2] | [3]

CCCCCCCCOC(=O)c1ccc(C(=O)OCCCCCCCC)c(C(=O)OCCCCCCCC)c1
inactive: [1] | [2] | [3]

c1ccc(N=Nc2ccccc2)cc1
inactive: [1] | [2] | [3] | [4] | [5] | [6] | [9] | [7]
